# Several values for one entry are separate records, joined by “and”; a condition that tells them apart may be missing. Identical values can stand only once. Some of the results follow. Results filed as inconclusive are left out. Activity calls are given as the source filed them. The call rests on the fitted dose curve; in most records, active means well fitted inhibition curve with a large enough effect; inconclusive means small, poorly fitted or top-dose-only effect; inactive means flat fitted curve, though single readings scatter.
# Molecular target: Ubiquitin carboxyl-terminal hydrolase 1 (Homo sapiens) (UniProt O94782)
# Sequence (O94782 whole entry, looked up): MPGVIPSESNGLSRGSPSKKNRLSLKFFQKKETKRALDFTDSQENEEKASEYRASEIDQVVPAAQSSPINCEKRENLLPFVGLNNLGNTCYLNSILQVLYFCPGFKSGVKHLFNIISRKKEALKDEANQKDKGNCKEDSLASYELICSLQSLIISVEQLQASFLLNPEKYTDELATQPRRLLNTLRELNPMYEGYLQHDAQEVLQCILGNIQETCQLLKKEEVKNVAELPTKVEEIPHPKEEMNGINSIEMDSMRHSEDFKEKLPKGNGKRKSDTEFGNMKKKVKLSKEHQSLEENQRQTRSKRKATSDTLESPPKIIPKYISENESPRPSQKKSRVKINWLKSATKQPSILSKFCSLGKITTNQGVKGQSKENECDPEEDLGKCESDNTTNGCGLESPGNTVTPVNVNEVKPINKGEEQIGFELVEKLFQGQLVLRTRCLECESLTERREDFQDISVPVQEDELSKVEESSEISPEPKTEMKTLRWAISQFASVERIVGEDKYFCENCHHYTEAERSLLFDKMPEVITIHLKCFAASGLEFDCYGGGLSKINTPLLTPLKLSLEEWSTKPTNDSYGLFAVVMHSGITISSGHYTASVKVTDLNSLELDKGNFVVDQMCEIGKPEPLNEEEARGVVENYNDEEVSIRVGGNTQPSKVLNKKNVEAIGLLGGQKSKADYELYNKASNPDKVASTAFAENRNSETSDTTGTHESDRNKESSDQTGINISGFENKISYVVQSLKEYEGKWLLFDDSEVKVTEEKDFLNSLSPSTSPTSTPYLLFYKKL
# Assay: Inhibitors of USP1/UAF1: Hit Validation in Primary Assay
# Conditions: Ub-Rhodamine cleavage, fluorescence kinetic read
# Text: Deubiquitinating enzymes (DUBs) are a class of enzymes that can cleave isopeptide bond formed between the C-terminal carboxylate of ubiquitin and a lysine side-chain amino group on the target protein. Among them, ubiquitin specific proteases (USPs) constitute the largest DUB family. Human USPs are emerging as promising targets for pharmacological intervention because of their connection to a number of human diseases, including prostate, colon and breast cancer (1, 2), pediatric acute lymphoblastic leukemia (3), and familial cylindromatosis (4). The advantage of inhibiting USPs lies in the potential specificity of therapeutic intervention that can lead to better efficacy and reduce nonspecific side effects. […] This miniaturized assay has a fluorescent read-out and is used to screen the NIH Molecular Libraries Small Molecule Repository (MLSMR) in order to identify a small molecule that inhibits USP1. […]
# 3 microliters of reagents (buffer in columns 3 and 4 as negative control and 1nM USP1/UAF1 complex in columns 1, 2, and 5-48) are dispensed into Greiner black solid bottom 1536-well assay plates. […] The plates are immediately centrifuged at 1000 rpm for 15 seconds, and subsequently transferred to a ViewLux high-throughput CCD imager (PerkinElmer) wherein kinetic measurements of fluorescence are acquired using 480 nm excitation/540 nm emission filter set (6 reads every 60 seconds, see Table 1). […]
compound,measurement,value
CC(C)c1ccc2c(c1)c(SC(C)(C)C)c(CC(C)(C)C(=O)O)n2Cc1ccc(Cl)cc1,Potency,66.3 µM (active) and 41.8 µM (active)
